# Source: the supplement of paper PMC12645437, “Orthogonal IMiD-Degron Pairs Induce Selective Protein Degradation in Cells” (ACS Chemical Biology, 2025)
# In all, about 8,300 sequences were measured (“log2 fold change of degron read counts, EGFP-low vs EGFP+ sorted cells (limma voom), compound-induced degradation”: median about -1.1, highest 2% from about 3.2 on). This excerpt belongs to a sample that is enriched for the highest values.
# T1: CRBN, Q96SW2
# T1 chain: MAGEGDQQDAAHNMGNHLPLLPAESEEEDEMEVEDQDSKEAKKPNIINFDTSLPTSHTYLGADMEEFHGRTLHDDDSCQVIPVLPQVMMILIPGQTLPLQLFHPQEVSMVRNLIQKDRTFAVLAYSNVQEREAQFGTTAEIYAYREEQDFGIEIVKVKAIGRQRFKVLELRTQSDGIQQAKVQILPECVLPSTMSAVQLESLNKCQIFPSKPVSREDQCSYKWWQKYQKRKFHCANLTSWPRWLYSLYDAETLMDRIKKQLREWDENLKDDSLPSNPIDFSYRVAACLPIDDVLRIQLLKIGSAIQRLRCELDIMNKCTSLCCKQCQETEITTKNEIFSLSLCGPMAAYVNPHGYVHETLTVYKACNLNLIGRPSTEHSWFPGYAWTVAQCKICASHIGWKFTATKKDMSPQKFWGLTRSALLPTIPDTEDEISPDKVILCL
# Target: T1, CRBN, Q96SW2
# Assay: log2 fold change of degron read counts, EGFP-low vs EGFP+ sorted cells (limma voom), compound-induced degradation; higher = more compound-induced degradation of the degron-EGFP fusion; degrons are variants of IKZF1/3 zinc finger 2; compound dose not given here
# Conditions: Jurkat, 18 h
# [1] = compound: compound 19 (5-tert-butyl-thalidomide)
# [2] = compound: compound 22 (5-morpholino-thalidomide)
# [3] = compound: compound 33 (diphenyl IMiD analogue)
# 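Note: pooled lentiviral library of zinc finger degron-EGFP fusions in mCherry-positive Jurkat cells, FACS-sorted after compound exposure, with degron abundance counted by next-generation sequencing.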
Sequence,log2 fold change of degron read counts [1],log2 fold change of degron read counts [2],log2 fold change of degron read counts [3],log2 fold change of degron read counts (compound: thalidomide)
"FCCPVCGAHFTQKGNLLRHIKL [46F_47C_49P_50V_52G_53A_54H_55F_67L_, Q9UKT9]",1.59,0.752,1.65,0.961
"LRCNQCGFFCTQKGNLLRHIKL [46L_47R_49N_50Q_52G_53F_54F_55C_67L_, Q9UKT9]",-1.45,-1.65,-1.16,-0.846
"FGCEICGASFTQKGNLLRHIKL [46F_47G_49E_50I_52G_53A_54S_55F_67L_, Q9UKT9]",3.07,2.12,1.77,1.03
"FQCEICGASFTQKGNLLRHIKL [46F_47Q_49E_50I_52G_53A_54S_55F_67L_, Q9UKT9]",2.5,2.8,2.23,3.75
"FYCEICGASFTQKGNLLRHIKL [46F_47Y_49E_50I_52G_53A_54S_55F_67L_, Q9UKT9]",3.72,3.7,2.91,1.64
"FMCEICGASFTQKGNLLRHIKL [46F_47M_49E_50I_52G_53A_54S_55F_67L_, Q9UKT9]",1.61,1.94,2.9,2
"FHCEICGASFTQKGNLLRHIKL [46F_47H_49E_50I_52G_53A_54S_55F_67L_, Q9UKT9]",3.13,2.67,1.52,0.22
"FCCEICGASFTQKGNLLRHIKL [46F_47C_49E_50I_52G_53A_54S_55F_67L_, Q9UKT9]",3.35,2.7,2.35,2.35
"FDCEICGASFTQKGNLLRHIKL [46F_47D_49E_50I_52G_53A_54S_55F_67L_, Q9UKT9]",3.18,0.784,0.437,1.24
"FSCEICGASFTQKGNLLRHIKL [46F_47S_49E_50I_52G_53A_54S_55F_67L_, Q9UKT9]",3.56,2.8,2.11,1.64
"FKCEICGASFTQKGNLLRHIKL [46F_47K_49E_50I_52G_53A_54S_55F_67L_, Q9UKT9]",1.57,-0.809,-2.2,-0.268
"FWCNICGAGFTQKGNLLRHIKL [46F_47W_49N_50I_52G_53A_54G_55F_67L_, Q9UKT9]",1.8,1.84,0.64,-0.741
"FTCDQCGAIFTQKGNLLRHIKL [46F_47T_49D_50Q_52G_53A_54I_55F_67L_, Q9UKT9]",-3.12,-2.8,-2.46,-2.63
"LTCEICGFFCTQKGNLLRHIKL [46L_47T_49E_50I_52G_53F_54F_55C_67L_, Q9UKT9]",0.0809,0.0956,0.606,0.98
"FFCNICGAKFTQKGNLLRHIKL [46F_47F_49N_50I_52G_53A_54K_55F_67L_, Q9UKT9]",1.77,1.78,0.0329,-0.6
"FQCNVCGAGFTQKGNLLRHIKL [46F_47Q_49N_50V_52G_53A_54G_55F_67L_, Q9UKT9]",-0.572,-0.754,-0.58,1.66
"FQCNQCGRQFTQKGNLLRHIKL [46F_47Q_49N_50Q_52G_53R_54Q_55F_67L_, Q9UKT9]",-3.25,-3.61,-3.19,-2.34
"FKCDQCGAQFTQKGNLLRHIKL [46F_47K_49D_50Q_52G_53A_54Q_55F_67L_, Q9UKT9]",-2.9,-3.7,-3.4,-3.16
